# Nrf2 inh: Nrf2 qHTS screen for inhibitors | Potency, µM (top dose mostly 46 µM), without a hit: top-dose activity change, negative = inhibition, hits mostly inhibitors | A549 ARE-Fluc reporter, luciferase luminescence, 18-24 h | 360,000 tested, 2.1% active | AID 504444, 2011; note: % is set by controls: 0 for no effect and ±100 for the full control effect; nearly all actives have a fitted effect of over 60% in size
#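 Concentration-response testing used A549 ARE_Fluc cells at 5000 cells/well. Following an 18-24 h compound incubation, viability was read by fluorescence (Ex 405/Em 525) and luciferase output by luminescence.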
# HepG2 tox: qHTS for Inhibitors of TGF-b: Cytotox Counterscreen; Potency, µM (doses to about 46.1 µM), for the others: at the top dose activity change, negative = cytotoxicity, most hits filed as cytotoxic; AID 588856, 2011; HepG2 CAGA-GFP viability, ATP luminescence, 18 h; 410,000 tested, 0.76% active
#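 CellTiter-Glo luminescence gave cytotoxicity after 18 hours at 37 degrees C. The cells were HepG2 CAGA-GFP in 1% FBS DMEM, stimulated with 500 pg/mL TGF-beta after compound addition. %Activity was normalised to no-cell wells (complete cell-killing) and DMSO (no toxicity), and curves were fitted and classified.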
# Nrf2 activator: qHTS of Nrf2 Activators | AREc32 ARE-luciferase reporter (MCF7-derived line), luminescence, 24 h | Potency, µM (series often up to 46.1 µM), for inactives: at the highest dose activation, hits mostly activators | 410,000 tested, 0.31% active | AID 624171, 2012; note: % of control where 0% means no effect; nearly all actives have a fitted effect of over 65% in size
#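 AREc32 cells carrying an ARE-driven firefly luciferase, 1000 cells/well in OPTI-MEM with 5% FBS, dosed after overnight attachment and incubated 24 hr at 37 deg C. Steady-Glo luminescence read after 30 min at RT.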
# A549 viability: Nrf2 qHTS screen for inhibitors: counterscreen for cytotoxicity; A549 ARE-Fluc cells, CellTiter-Fluor viability, 18-24 h; Potency, µM (doses to about 46 µM), without a hit: at the top dose activity change, negative = cytotoxicity, hits mostly inhibitors; 390,000 tested, 0.16% active; note: % is set by controls: 0 for no effect and ±100 for the full control effect
#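 A549 ARE-Fluc cells in 5% FBS OPTI-MEM, 5000 cells/well, rested 2 h then exposed to compounds in concentration-response for 18-24 h at 37 °C. Viability by CellTiter-Fluor fluorescence (Ex 405/Em 525) after 30 min; luciferase luminescence (BugLite, 15 min, RT) read afterwards.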
# TGFb SMAD3 inh: qHTS for Inhibitors of TGF-b. HepG2 CAGA-GFP TGF-b/SMAD3 reporter, GFP fluorescence, 18 h; TGF-beta stimulated, 500 pg/mL final. AID 588855, 2011. 410,000 tested, 1.2% active. Potency, µM (highest dose often 46.1 µM), for inactives: top-dose activity, negative = inhibition, actives largely listed as inhibitors; note: % is set by controls: 0 for no effect and ±100 for the full control effect; nearly all actives have a fitted effect of over 65% in size
#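 HEPG2 CAGA-GFP cells (1000/well, DMEM with 1% FBS) were pre-incubated 2 h at 37 degrees C, given compound by pin tool, then stimulated with TGF-beta at 500 pg/mL final for 18 h before per-cell GFP fluorescence imaging.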
# * hit, by the source's call; ? = inconclusive; . = no result given; [ ] = remark or other dose. An excerpt weighted towards active compounds, which were near 3.6% of everything screened. Calls come from the whole dose curve; as a rule, active = well fitted curve in the direction sought with a large enough effect; inconclusive = small, poorly fitted or top-dose-only effect, or another doubt; inactive = no such curve, though single readings can be large; an effect the other way counts as inactive or inconclusive. Potency is the fitted concentration of half-maximal effect.
SMILES,Nrf2 inh,HepG2 tox,Nrf2 activator,A549 viability,TGFb SMAD3 inh
Cc1noc2ncnc(Sc3ccc(Cl)cc3)c12,.,14µM*,?,0%,?
CC(C)(C)C(=O)Cn1c(=O)n(CC2CCCO2)c(=O)c2ccccc21 (configuration not stated),5%,1%,0%,1%,-35%
COc1ccccc1NC(=O)Nc1nc(C(N)Cc2ccc(C(F)(F)F)cc2)cs1 (configuration not stated),.,20µM*,-3%,.,?
COC(=O)CSc1nnc(-c2ccccn2)n1Cc1ccco1,-3%,-2%,0%,1%,-4%
COc1cc(C(=O)Nc2ccc(-c3nc4cc(C)ccc4o3)c(O)c2)cc(OC)c1OC,21µM*,-41%,0%,-16%,30%
C=CC[C@H](CC(=O)N(CCO)Cc1ccccc1)C(=O)N[C@H](COC(=O)[C@H](CC=C)CC(=O)OC(C)(C)C)Cc1c[nH]c2ccccc12,?,4%,-2%,?,?
CCOC(=O)N1CCN(c2ccc(S(=O)(=O)N(Cc3ccccc3)Cc3ccccc3)cn2)CC1,16µM*,-4%,2%,-16%,-49%
Cc1c(Cl)cccc1NC(=O)CN1CCN(CCO)CC1,.,-19%,0%,5%,-7%
COc1ccc2c(c1)c1ncn(CC3CCCO3)c(=O)c1n2C (configuration not stated),-3%,6%,0%,1%,-7%
COc1ccc(S(=O)(=O)N2CCCC(C(=O)Nc3cccnc3)C2)cc1Cl (configuration not stated),16µM*,-11%,3%,-18%,0%
O=C(NCc1ccc(Cl)cc1)C(=O)NCC(c1cccnc1)N1CCN(c2ccc(F)cc2)CC1 (configuration not stated),21µM*,13%,4%,-21%,-15%
COc1ccccc1Nc1c2c(nc3ccc(NC(=O)c4ccc(OC)c(OC)c4)cc13)CCCC2,-11%[9.27 µM],22µM*,-4%,?,?
COc1ccc(Nc2nnc(-n3nc(C)cc3C)c3ccccc23)cc1,-7%,-1%,0%,1%,-16%
Nc1ccc(C(=O)OCCCc2nc3ccccc3[nH]2)cc1,?,10µM*,0%,4%,5%
Cn1nc(CC(=O)N2CCN(c3ccccc3)CC2)c2ccccc2c1=O,-21%,-1%,-1%,-12%,3%
O=C(c1cnn2c(C(F)(F)F)cc(-c3ccccc3)nc12)N1CCCCC1c1cccnc1 (configuration not stated),?,0%,0%,3%,-9%
COC(CNC(=O)c1cnn2c(C)c(Cc3ccccc3)c(C)nc12)OC,?,-12%,0%,2%,1%
COC(=O)c1ccccc1S(=O)(=O)N1CCC(C(=O)NC2=NCCS2)CC1,-15%,5%,0%,13%,-2%
CC(C)(C)NC(=O)C(c1ccc(O)cc1)N(Cc1ccco1)C(=O)Cn1nnc(-c2cccs2)n1 (configuration not stated),10%,-24%,-1%,-2%,-12%
Cc1c(CN(C)C(=O)CSc2nc(-c3ccco3)cc(C(F)(F)F)n2)cnn1C,16µM*,-12%,0%,-18%,?
CCCCN(CC)CCNC(=O)c1ccc2c(Cl)c3c(nc2c1)CCC3,3%,-39%,9%,-9%,12%
CCCCCCN(C(=O)CCl)c1ccccc1,0%,-115%,?,4%,22µM*
COc1ccc(C(=O)OC(C)CN2CCN(C)CC2)cc1OC (configuration not stated),?,-14%,0%,3%,-4%
CCn1nc(C)c(C(=O)Nc2cc(Oc3cc(C)cc(C)c3)cc([N+](=O)[O-])c2)c1C,21µM*,-46%,2%,?,14µM*
COc1ccc(CN2C[C@H]3CON(C)[C@H]3C[C@H]2c2ccc(-c3ccccc3)cc2)cc1,.,-25%,4%,.,11µM*
SMILES,Nrf2 inh,HepG2 tox,Nrf2 activator,A549 viability,TGFb SMAD3 inh
O=C(Nc1ccccc1N1CCOCC1)c1cc(-c2ccco2)nc2ccccc12,18µM*,-13%,6%,-20%,19%
Cc1ccc(NS(=O)(=O)c2cc(-c3cnc(C4CC4)o3)ccc2C)cc1Cl,.,11µM*,-2%,-15%,7.1µM*
COc1ccc(NC(=O)COc2ccc(N(C)S(=O)(=O)c3ccc(Cl)cc3)cc2)cc1,13µM*,-15%,-1%,-16%,-6%
COc1ccc2c(c1)CCc1c(C(=O)Nc3ccn(Cc4ccc(C)cc4)n3)noc1-2,16µM*,-39%,0%,-25%,-17%
Clc1ccc(-c2csc(N/N=C/c3cccnc3)n2)c(Cl)c1,13µM*,-45%,5%,2%,-5%
O=C(CSc1nc(=O)n(CCN2CCOCC2)c2c1CCC2)Nc1ccc(OC(F)(F)F)cc1,18µM*,-35%,2%,-1%,?
CCOc1ccccc1CNC(=O)Cn1nc(C)c2c(C)n(-c3ccc(C)cc3)nc2c1=O,9.2µM*,-44%,9%,1%,5µM*
CCc1ccccc1NC(=O)CSc1nnc(-c2nonc2NC(C)=O)n1C,9%,3%,1%,0%,-14%
N#Cc1c(N)[nH]c2ccc(Sc3ccccc3)cc12,?,1%,0%,-14%,16µM*
CC(=O)Nc1nnc(SCc2cc(=O)c(OC(=O)c3ccccc3)co2)s1,1%,28%,0%,-3%,8%
O=c1c2cc(F)ccc2sn1-c1ccccc1,-5%,-94%,9%,0%,11µM*
COc1cc(/C=N/OCC(=O)NC23CC4CC(CC(C4)C2)C3)ccc1OCc1ccccc1,?,4%,3%,-11%,20µM*
O=C(CCS(=O)(=O)c1ccc(F)cc1)Nc1nc(-c2ccccn2)cs1,5%,-2%,?,-3%,?
CC(C)CCNC(=O)c1c[nH]c2ccc(S(=O)(=O)Nc3cccc(C(F)(F)F)c3)cc2c1=O,.,-72%,0%,2%,-13%
COC(=O)c1c(C)nc(C)c(C(=O)OC)c1-c1ccc(OC)cc1,-19%,-30%,0%,3%,-33%
COc1cc(OC)c(/C=C/c2cc(/C=C/c3c(OC)cc(OC)cc3OC)[n+](C)c3ccccc23)c(OC)c1,.,-45%,.,.,?
Cc1ccccc1OCC(=O)N1N=C(c2cccnc2)CC1(O)C(F)(F)F (configuration not stated),-17%,-22%,0%,0%,-15%
Cc1ccc(SCC(=O)OCC(=O)N(CC(C)C)c2c(N)n(Cc3ccccc3)c(=O)[nH]c2=O)cc1C,1%,-156%,0%,2%,18µM*

# Screening results as filed in PubChem BioAssay.
